Source: PubChem BioAssay
AmpC inh detg: AmpC beta-lactamase inhibition with detergent present | 370,000 tested, 0.041% active | Potency, µM (doses to about 114 µM), for the others: top-dose activity change, negative = inhibition, most hits filed as inhibitors | P00811 | AID 485294 | AmpC hydrolysis of nitrocefin, absorbance 480 nm, 0.01% Triton;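 also: 0% = no-compound wells and -100% = no-enzyme wells; nearly all actives have a fitted effect of over 25% in size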
Target sequence (P00811 whole entry, looked up): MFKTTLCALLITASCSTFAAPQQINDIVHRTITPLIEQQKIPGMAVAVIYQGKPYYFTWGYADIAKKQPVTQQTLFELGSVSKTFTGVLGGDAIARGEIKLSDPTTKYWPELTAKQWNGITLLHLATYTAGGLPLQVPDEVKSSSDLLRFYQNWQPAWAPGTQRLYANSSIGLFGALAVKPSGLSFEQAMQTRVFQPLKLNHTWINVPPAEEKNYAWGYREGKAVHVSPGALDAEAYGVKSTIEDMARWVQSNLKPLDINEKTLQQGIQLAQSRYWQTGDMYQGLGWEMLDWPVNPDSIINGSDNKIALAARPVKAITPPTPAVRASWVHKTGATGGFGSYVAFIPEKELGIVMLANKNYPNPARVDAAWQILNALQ
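20 mM phosphate pH 7.0 + 0.01% (detergent screen) or 0.0001% Triton X-100; 5.3 nM AmpC reagent; cpd preinc 15 min RT; nitrocefin (800 uM stock) to start; A480 q20 s × 4 min; Activity was normalised to no-enzyme and no-compound control wells.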
AmpC no deterg: blocks E. coli AmpC beta-lactamase in detergent-free assay | P00811 | AmpC nitrocefin hydrolysis, absorbance 480 nm, 0.0001% Triton | Potency, µM (doses to about 57.1 µM), for the others: top-dose activity change, negative = inhibition, actives largely listed as inhibitors | 330,000 tested, 0.52% active;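 also: plate controls were no compound for no effect and no enzyme for full effect; nearly all actives have a fitted effect of over 20% in size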
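20 mM phosphate pH 7.0 + 0.01% (detergent screen) or 0.0001% Triton X-100; 5.3 nM AmpC reagent; cpd preinc 15 min RT; nitrocefin (800 uM stock) to start; A480 q20 s × 4 min; Activity was normalised to no-enzyme and no-compound control wells.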
Giardia FBPA inh: blocks Giardia fructose-bisphosphate aldolase activity; AID 2451; 290,000 tested, 0.71% active; A8B2U2; Potency, µM (top dose mostly 59.6 µM), without a hit: top-dose activity, negative = inhibition, hits mostly inhibitors; purified Giardia FBPA; also: nearly all actives have a fitted effect of over 55% in size
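Giardia FBPA (40 nM reagent) was preincubated 10 min at RT with compound (up to 57.5 uM final), then substrate plus GAPDH/TPI/NAD/arsenate coupling system with diaphorase/resazurin was added; resorufin fluorescence (525/598 nm) was read after 20 min.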
RE007 growth inh: less growth of the S. pombe RE007 Vpr strain; S. pombe RE007 Vpr strain, BacTiter-Glo ATP luminescence, 24 h; Potency, µM (series often up to 92.2 µM), inactives show top-dose activity change, negative = less growth, most hits filed as inhibitors; 360,000 tested, 0.21% active; AID 651644; active = well fitted falling curve with a large enough effect; inconclusive = small, poorly fitted or top-dose-only effect; inactive = no such curve, though single readings can be large or run the other way; also: nearly all actives have a fitted effect of over 50% in size
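Fission yeast RE007 carrying one integrated HIV-1 vpr copy, seeded at OD 0.01 in PMG+AL medium with 23 nL pinned compound. Grown 24 h at 30 degrees; viability read by BacTiter-Glo luminescence after 5 min.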
Sm TGR inh: blocks Schistosoma mansoni thioredoxin glutathione reductase | Potency, µM (series often up to 114 µM), for inactives: top-dose activity change, negative = inhibition, most hits filed as inhibitors | Q962Y6 | purified TGR, DTNB reduction, TNB absorbance 405 nm | 360,000 tested, 3% active; also: nearly all actives have a fitted effect of over 60% in size
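Kinetic colorimetric format: TGR-catalysed, NADPH-driven DTNB reduction monitored via TNB absorbance. Enzyme dispensed at 20 nM; compound exposure 15 min at room temperature before reaction start.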
The depositor's hits bear a star. The list is not random: actives were taken first. Their share in the collection is about 3.4%. Unless noted, calls follow the shape of the dose curve; as a rule, active = well fitted curve in the direction sought with a large enough effect; inconclusive = small, poorly fitted or top-dose-only effect, or another doubt; inactive = no such curve, though single readings can be large; an effect the other way counts as inactive or inconclusive. Unless noted, % is scaled to controls: 0 for no effect and ±100 for the full control effect; potency is read from the fitted curve at half-maximal effect.

For CCOC(=O)c1ccc(NC(=O)c2ccccc2)cc1 the results were AmpC inh detg inconclusive, AmpC no deterg 10µM*, Giardia FBPA inh -2.8%, RE007 growth inh 7.1% and Sm TGR inh 9.0%.
Screening CCn1nnc(NC(=O)c2ccc(-c3ccc(Cl)cc3)o2)n1 returned AmpC inh detg -1.4%, AmpC no deterg -8.3%, Giardia FBPA inh 2.5%, RE007 growth inh 0.5% and Sm TGR inh 22.4µM*.
Screening Cc1ccc2c(c1)/C(=C/c1ccc(F)cc1)C(=O)N2 returned AmpC inh detg -4.3%, AmpC no deterg -19.8%, Giardia FBPA inh -2.9%, RE007 growth inh -24.0% and Sm TGR inh 2.3%.
O=C(CSc1ncc(-c2ccccc2)nn1)NCc1ccco1 was read as AmpC inh detg -0.2%, AmpC no deterg -23.8%, Giardia FBPA inh 0.6%, RE007 growth inh 11.2% and Sm TGR inh inconclusive.
COCCN1CCn2c(nc3cc(NC(=O)c4cccs4)ccc32)C1 was read as AmpC inh detg -3.0%, AmpC no deterg -5.9%, Giardia FBPA inh -10.9%, RE007 growth inh 11.8% and Sm TGR inh 17.8µM*.
For O=C(NCc1ccccc1)C1=C[C@@H](C2CC2)C[C@@H](OCCCCO)O1 the results were AmpC inh detg 2.7%, AmpC no deterg 4.0%, Giardia FBPA inh -5.0%, RE007 growth inh -16.3% and Sm TGR inh -14.7%.
`Cn1c(=O)c2c(-c3ccc(Br)cc3)n(CCc3ccccc3)cc2n(C)c1=O` gave AmpC inh detg -9.6% and Sm TGR inh -16.2%.
`Cc1[nH]c2ccccc2c1C(=O)COc1ccccc1F` gave AmpC inh detg 2.0%, AmpC no deterg -17.9%, Giardia FBPA inh -4.9%, RE007 growth inh 39.6% and Sm TGR inh -9.5%.
Cc1cccc(NC(=O)c2ccccc2NC(=O)C2CCCCC2)c1C was read as AmpC inh detg -6.8%, AmpC no deterg -32.0%, Giardia FBPA inh -11.8%, RE007 growth inh 15.0% and Sm TGR inh 12.6µM*.
Screening C=CCN1C(=O)c2ccc(C(=O)N(C)Cc3ccc(C)o3)cc2C1=O returned AmpC inh detg -1.4%, AmpC no deterg 8.2%, RE007 growth inh -11.8% and Sm TGR inh 50.1µM*.
For COc1ccc(NC(=O)/C=C\C(=O)N(c2ccc(C(C)C)cc2)C(C(=O)NCc2ccco2)c2ccc(F)cc2)cc1 (stereo not given) the results were AmpC inh detg 7.9% and Sm TGR inh -26.4%.
Screening Cc1ccc(NC(=O)/C=C/c2ccc(C)o2)c(C)c1 returned AmpC inh detg 23.3% and Sm TGR inh 7.94µM*.
For CC(=O)Nc1ccc(NC(=O)c2nc(S(=O)(=O)Cc3cccc(C)c3)ncc2Cl)cc1 the results were AmpC inh detg -5.1%, AmpC no deterg -0.4%, RE007 growth inh -4.8% and Sm TGR inh 7.08µM*.
`CC(C)N1C(=O)S/C(=C\c2ccc(-c3ccc(Cl)c(C(=O)O)c3)o2)C1=O` gave AmpC inh detg inconclusive, AmpC no deterg -12.4%, Giardia FBPA inh -4.5%, RE007 growth inh 2.0% and Sm TGR inh -35.2%.
`Cc1ccc(C2C(C(=O)c3cc4ccccc4o3)=C(O)C(=O)N2c2cc(C)on2)cc1` (stereo not given) gave AmpC inh detg 2.4%, AmpC no deterg -38.8%, RE007 growth inh -14.9% and Sm TGR inh -27.5%.
Screening CNS(=O)(=O)c1cccc(C(=O)OCc2cc(C(C)=O)ccc2OC)c1 returned AmpC inh detg -2.2%, AmpC no deterg -23.4%, Giardia FBPA inh -6.7%, RE007 growth inh -0.5% and Sm TGR inh 2.82µM*.
Screening O=C(NC1CCC(O)CC1)c1cc(-c2ccco2)nc2ccccc12 (stereo not given) returned AmpC inh detg 0.3%, AmpC no deterg -21.6%, Giardia FBPA inh -15.4%, RE007 growth inh 13.6% and Sm TGR inh 11.2µM*.
